For assay [1], the system named is Human papillomavirus type 1a protein E7 (residues 44-93). As to the kind of experiment: HPV1a E7 fragment binders on microarrays, primary screen, biochemical, small-molecule microarray, residues 44-93, 635 nm fluorescence (AID 1108).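 Further: E7 fragment applied at 1 µg/mL in TBST for 1 h at 4 C; score combines spot fluorescence with its signal to noise ratio.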 To be noted: small-molecule microarray binding, fluorescence 635 nm; higher = more signal.
Assay [2] is described as follows: modulators of HCV replicon luciferase signal, primary screen, HCV replication inhibitor project, Huh7 cells, luciferase reporter (AID 1109).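 Further: huh7 hepatoma cells harbouring a luciferase neomycin HCV replicon reporter; luciferase luminescence as measure of HCV replicon replication; test concentration not given here.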 To be noted: 48 h, higher = more signal. In general terms: In antiviral work, replicon cells carry a viral genome segment that copies itself.
Assay [3] addresses Left-right determination factor 2 (Homo sapiens) (UniProt O00292). As to the kind of experiment: LEFTY2 binders on small-molecule microarrays, primary screen, biochemical, small-molecule microarray, 635 nm fluorescence scan (AID 1110). To be noted: LEFTY2 binding, higher = more signal.
In assay [4] the target is Calmodulin-1 (Homo sapiens) (UniProt P0DP23). The experiment in a line: CALM1 binders on microarrays, EGTA buffer, profiling panel, biochemical, small-molecule microarray, Cy5-labelled CALM1 (AID 1111).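 Further: labelled calmodulin applied in Tris saline Tween buffer holding calcium plus EGTA and DTT.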 The settings on record: Cy5-CALM1 binding fluorescence, higher = more signal.
The target is the same in assay [5]. The experiment in a line: calcium-bound CALM1 binders on microarrays, profiling panel, artefact control for SMM control-protein annotation, biochemical, small-molecule microarray, Cy5-labelled CALM1, plus calcium (AID 1112).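 Further: score merges spot fluorescence with signal to noise from triplicate slides.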 The settings on record: Cy5-CALM1 binding fluorescence, higher = more signal.
Assay [6] can be described thus: small-molecule microarray binders of probe aWnt5a, primary screen, biochemical, biotinylated probe, 635/667 nm fluorescence (AID 1113).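 Further: score merges 667 nm fluorescence intensity with signal-to-noise per printed feature.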 The settings on record: higher = more signal.
Assay [7] is described as follows: small-molecule microarray binders of probe aShh, primary screen, biochemical, biotinylated probe, 635/667 nm fluorescence (AID 1114).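 Further: probe is biotin-labelled aShh protein from a stem cell growth factor screen; measures binding of labelled protein to compounds printed on the slide; score merges feature fluorescence at 667 nm with signal-to-noise.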 The settings on record: higher = more signal.
Assay [8] is described as follows: small-molecule microarray binders of probe aNog, primary screen, biochemical, biotinylated probe, 635/667 nm fluorescence (AID 1115).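 Further: probe is biotinylated aNog protein used at 0.15 µg/mL for 1 h at 4 C; z-score combines 667 nm fluorescence of each spot with its signal to noise.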 The settings on record: higher = more signal.
For assay [9], the target named is Torsin-1A-interacting protein 1 (Homo sapiens) (UniProt Q5JTV8). As to the kind of experiment: LAP1 binders from COS7 cell lysate, primary screen, small-molecule microarray, 635/667 nm fluorescence (AID 1116). To be noted: COS7-hLAP1 lysate binding, 635 nm fluorescence, higher = more signal.
The target of assay [10] is Alpha-bungarotoxin (Bungarus multicinctus) (UniProt P60615). As to the kind of experiment: alpha-bungarotoxin binders on microarray, profiling panel, artefact control for SMM control protein annotation, biochemical, small-molecule microarray, Alexa647 label, 635/667 nm fluorescence (AID 1117). To be noted: alpha-BTX-A647 binding fluorescence, higher = more signal.
Sequence of Alpha-bungarotoxin (Bungarus multicinctus) (P60615 whole entry, looked up): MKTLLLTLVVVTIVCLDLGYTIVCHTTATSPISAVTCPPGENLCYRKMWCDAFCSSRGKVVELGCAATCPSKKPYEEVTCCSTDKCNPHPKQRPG

Sequence of Left-right determination factor 2 (Homo sapiens) (O00292 whole entry, looked up): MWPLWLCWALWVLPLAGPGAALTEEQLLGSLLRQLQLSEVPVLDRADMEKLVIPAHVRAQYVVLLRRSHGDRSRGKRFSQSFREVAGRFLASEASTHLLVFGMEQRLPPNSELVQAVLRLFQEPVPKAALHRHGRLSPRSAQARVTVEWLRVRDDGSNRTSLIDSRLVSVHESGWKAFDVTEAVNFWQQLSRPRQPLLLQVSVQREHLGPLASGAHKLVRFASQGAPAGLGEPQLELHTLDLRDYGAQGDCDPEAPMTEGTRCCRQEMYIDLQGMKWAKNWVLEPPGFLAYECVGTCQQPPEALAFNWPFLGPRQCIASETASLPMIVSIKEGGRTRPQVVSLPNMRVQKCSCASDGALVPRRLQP
Sequence of Torsin-1A-interacting protein 1 (Homo sapiens) (Q5JTV8 whole entry, looked up): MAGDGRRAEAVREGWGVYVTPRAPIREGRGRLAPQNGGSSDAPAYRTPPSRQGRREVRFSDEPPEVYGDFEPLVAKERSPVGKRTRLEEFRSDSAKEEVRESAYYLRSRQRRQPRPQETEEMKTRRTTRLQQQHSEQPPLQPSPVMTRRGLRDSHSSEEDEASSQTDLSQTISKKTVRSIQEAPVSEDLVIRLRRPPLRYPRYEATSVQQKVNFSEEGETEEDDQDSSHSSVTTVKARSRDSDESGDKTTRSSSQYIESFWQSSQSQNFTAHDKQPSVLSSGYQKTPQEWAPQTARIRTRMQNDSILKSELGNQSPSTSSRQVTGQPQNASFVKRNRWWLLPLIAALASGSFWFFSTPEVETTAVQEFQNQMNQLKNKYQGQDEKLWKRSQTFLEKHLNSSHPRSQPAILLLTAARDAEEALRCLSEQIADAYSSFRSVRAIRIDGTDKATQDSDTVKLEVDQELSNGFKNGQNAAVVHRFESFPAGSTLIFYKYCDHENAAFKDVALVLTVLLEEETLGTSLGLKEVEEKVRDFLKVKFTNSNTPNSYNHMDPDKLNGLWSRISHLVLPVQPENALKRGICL

In the case of `O=C1CCCC=C1C(O)CCOC(c1ccccc1)(c1ccccc1)c1ccccc1` (stereo not given), the composite z-score was -1 in assay [1]; 0.13 in assay [3]; -0.428 in [4]; -0.131 in assay [5]; -0.0161 in assay [6]; -0.366 in assay [7]. Moreover, the figures for the composite z-score in assay [8], in [9] and in assay [10] were 0.0195, -0.462 and -0.28, respectively. In addition, in [2], the z-score was -3.22.

On to `CC(C)=NO[C@H](C)c1cn([C@H](CO)Cc2ccccc2)nn1`, for which the composite z-score is 0.216 in [1]; 0.13 in [3]; 0.0595 in assay [4]; -0.0004 in assay [5]; 0.0438 in assay [6]; 0.0121 in assay [7]. In addition, the composite z-score in assay [8] is 0.145; in assay [9], -0.197; in [10] it was -0.0691. In addition, in [2], the z-score is -0.463.

As for `O=C(NN=C1C[C@@H](O)[C@@H](O)[C@@H]2[C@@H]3C(=O)N(Cc4ccccc4)C(=O)[C@@H]3CC[C@@H]12)OCc1ccccc1`, the composite z-score was -0.572 in assay [1]; 0.401 in [3]; -0.619 in assay [4]; -0.786 in assay [5]; -0.143 in assay [6]; -0.197 in assay [7]. Further, the composite z-score is -0.223 in assay [8], -0.0694 in assay [9] and 0.0077 in [10]. Besides, in [2], the z-score came to 0.104.

Consider `CCCCc1nc2c(c3c1C[C@H](C)OC3)CN(CCOc1ccccc1)CC2`, for which the composite z-score is 0.348 in assay [1]; 0.814 in assay [3]; -0.407 in assay [4]; -0.7 in [5]; -0.0738 in assay [6]; -0.0977 in assay [7]. In addition, the composite z-score was -0.304 in assay [8], 0.56 in assay [9] and 0.672 in assay [10]. Further, the z-score in [2] is -0.659.

Take `COC(=O)[C@H](C)NC(=O)CCC1CC(OC(=O)NCc2ccc3c(c2)OCO3)CC2(CCCC(COC(=O)NCC3CCCCC3)O2)O1` (stereo not given in full): the composite z-score in assay [1] was 1.37; in assay [3] it was 0.764; in assay [4], 0.369; in [5], -0.0553; in assay [6], 0.0775; in [7] it was -0.138. Also, the composite z-score in assay [8] turned out to be 0.656; in [9], 0.173; in assay [10], 0.54. The z-score in assay [2] was -1.48.

As for `CO[C@@H]1COC(=O)[C@H](CCSC)NC(=O)CC=C[C@@H](C)COC(=O)CCC[C@H]1C`, the composite z-score in [1] is -1.18; in [3] it was 1.65; in [4] it was -1.94; in assay [5], -2.51; in [6], -0.175; in assay [7] it was -0.214. In addition, the composite z-score was -0.472 in assay [8], 0.813 in [9] and -0.354 in assay [10]. The compound also had a z-score in assay [2] of -0.346.

With `O=C(NN=C1C[C@@H](O)[C@@H](O)[C@@H]2[C@@H]3C(=O)N(C[C@@H]4CCCO4)C(=O)[C@@H]3CC[C@@H]12)OCc1ccccc1`, the composite z-score is 0.457 in assay [1]; 0.686 in assay [3]; -0.817 in assay [4]; -1.51 in [5]; -0.243 in assay [6]; 0.111 in assay [7]. The composite z-score was -0.139 in [8], -0.306 in [9] and -0.421 in [10]. For the same compound, the z-score in assay [2] amounted to 0.246.

For the compound `CC(CCN1CCCCc2nc(C)c(C)cc21)=NO[C@@H](C)c1cn([C@H](CO)Cc2ccccc2)nn1`, the composite z-score in [1] was 0.271; in assay [3], 0.813; in assay [4], 0.404; in assay [5], -0.0345; in [6], -0.152; in assay [7], -0.117. Besides, the values for the composite z-score in assay [8], in assay [9] and in assay [10] were -0.397, 0.691 and 0.414, respectively. Moreover, the z-score in assay [2] is -0.507.

As to `CCOC(=O)NN=C1C[C@@H](O)[C@@H](O)[C@@H]2[C@@H]3C(=O)N(Cc4ccccc4)C(=O)[C@@H]3CC[C@H]12`, the composite z-score in [1] was -0.0228; in assay [3] it was 0.545; in assay [4], 0.903; in assay [5], -0.677; in [6], -0.0529; in assay [7] it was -0.0626. For the same compound, the figures for the composite z-score in [8], in assay [9] and in [10] were -0.158, -0.273 and 0.405, respectively. Besides, in assay [2], the z-score stood at 0.47.

Consider `C#CCCCON=C1C[C@@H](O)[C@@H](O)[C@@H]2[C@@H]3C(=O)N(CCC(=O)OCC)C(=O)[C@@H]3CC[C@H]12`, for which the composite z-score in assay [1] was 0.0844; in assay [3] it was 0.387; in [4] it was 1.16; in assay [5], 0.221; in assay [6] it was -0.13; in assay [7], 0.172. Further, the composite z-score in assay [8] is -0.253; in [9], 0.544; in [10], 0.401. The compound also returned a z-score in [2] of 0.283.

For `CCN1C(=O)[C@H]2[C@H]3[C@H](O)[C@H](O)CC(=O)[C@@H]3CC[C@H]2C1=O`, the composite z-score in assay [1] is 0.869; in assay [3], 0.685; in assay [4] it was 0.0536; in [5] it was -0.493; in [6] it was -0.192; in assay [7], -0.138. Further, the figures for the composite z-score in assay [8], in assay [9] and in [10] were -0.237, 0.467 and 0.488, respectively. The compound further yielded a z-score in [2] of 0.105.

`COc1cccc([C@H]2Oc3ccc(OC)cc3C(=NOC(C)CN3CCCCc4nc(C)c(C)cc43)[C@@H]2O)c1` (stereo not given in full): the composite z-score was -0.168 in [1]; 0.321 in assay [3]; 0.147 in assay [4]; -0.861 in [5]; -0.148 in assay [6]; 0.151 in assay [7]. For the same compound, the composite z-score in assay [8] was -0.219; in assay [9], 0.29; in assay [10] it was 0.385. In [2], the z-score was -2.48.

As to `CO[C@H](C1CCCCC1)[C@H](C)C=CCC(=O)OCCCc1ccccc1`, the composite z-score in assay [1] is -0.743; in assay [3], 0.291; in [4], -0.376; in [5] it was -0.937; in assay [6], -0.0874; in assay [7] it was -0.366. Also, the values for the composite z-score in [8], in assay [9] and in assay [10] were -0.27, 0.099 and -0.051, respectively. The z-score in [2] came to 0.714.

The values above are taken from PubChem BioAssay.
